Screening data: PubChem, National Center for Advancing Translational Sciences (NCATS)
D2 ag-1 – D2 dopamine receptor (human) agonism | 340,000 tested, 0.53% active | P14416 | activation, % at 2 µM | HEK293 T-REx D2 cells, calcium flux agonist mode;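 active = activation over 3 SD above normal in the single-dose calcium agonist read, cut at about 30% in these data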
Target sequence (P14416 whole entry, looked up): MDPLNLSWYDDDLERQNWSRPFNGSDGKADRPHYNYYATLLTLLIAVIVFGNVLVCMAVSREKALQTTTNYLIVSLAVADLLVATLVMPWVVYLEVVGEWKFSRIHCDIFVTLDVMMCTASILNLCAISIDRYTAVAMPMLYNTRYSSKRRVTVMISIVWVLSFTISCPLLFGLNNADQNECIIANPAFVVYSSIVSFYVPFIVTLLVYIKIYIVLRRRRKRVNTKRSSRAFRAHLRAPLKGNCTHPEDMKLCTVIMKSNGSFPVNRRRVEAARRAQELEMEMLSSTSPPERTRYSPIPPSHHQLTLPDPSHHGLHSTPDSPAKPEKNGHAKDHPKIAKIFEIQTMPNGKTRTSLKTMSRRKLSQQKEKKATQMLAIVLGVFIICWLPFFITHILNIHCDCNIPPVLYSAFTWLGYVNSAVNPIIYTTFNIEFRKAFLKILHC
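Tetracycline-induced HEK293 Trex cells with D2 receptor force-coupled to calcium signaling, plated overnight at 30 C and loaded with no-wash calcium dye. Calcium flux read kinetically for 180 s after compound addition; responses flag agonists.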
D2 PAM-1 – potentiates the human D2 dopamine receptor allosterically; DiscoveRx D2 beta-arrestin cells, luminescence, 90 min; 100% = 57 uM dopamine signal; potentiation, % (no concentration beside the values); 360,000 tested, 0.23% active; AID 624464; in the data active = potentiation above about 50%; inconclusive = mostly about 30% to 49%
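D2 cells co-treated with compound plus 50 nM dopamine (EC20) for 90 min at 37 deg C to detect potentiation. Beta-arrestin recruitment was read as enzyme-fragment luminescence after 1 h at ambient temperature. Full response was set by 57 uM dopamine.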
D2 ag-2 – agonists of human D2 dopamine receptor (beta-arrestin) | 360,000 tested, 0.084% active | activation, % (concentration not given with the values) | P14416 | DiscoveRx PathHunter D2 beta-arrestin, luminescence, 90 min; 100% = 57 uM dopamine signal; in the data active = activation above about 40%; inconclusive = between about 15% and that limit
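DiscoveRx PathHunter D2 beta-arrestin cells (2,100/well) attached overnight, then compound-stimulated 90 min at 37 C in HBSS/10 mM HEPES/0.1% Tween-20 buffer; beta-galactosidase complementation read by luminescence after 1 h at ambient temperature. Dopamine 57 uM final (EC100) as control.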
D2 PAM-2 – positive allosteric modulators of human D2 dopamine receptor | P14416 | HEK293 T-REx D2, calcium flux, EC20 dopamine potentiation | potentiation, % at 10 µM | 340,000 tested, 0.34% active | AID 485347;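 active = potentiation over 3 SD above the plate norm, cut at about 30% in these data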
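Potentiation of an EC20 dopamine calcium response is measured in a force-coupled, tetracycline-inducible Hek293 Trex D2 line. Compound-only kinetic reads over 180 s flag agonists before dopamine addition.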
D2 antag – antagonizes the human D2 dopamine receptor; P14416; HEK293 TREx D2 cells, calcium flux, dopamine EC80; inhibition, % at 10 µM; 340,000 tested, 2% active; in the data active = inhibition above about 30%; inactive = below that, where a call was filed
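Calcium flux kinetic readout in an inducible HEK293 TREx D2 line plated overnight at 30 C. After 180 s compound exposure, an EC80 dopamine challenge follows with another 180 s kinetic read to detect antagonism.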
D3 arrestin ag – activates human D3 dopamine receptor beta-arrestin recruitment | shares compounds with D2 ag-1 | AID 720506 | DiscoveRx D3 beta-arrestin cells, luminescence, 90 min | Potency, µM (highest dose often 76.9 µM), hits mostly activators | 2,300 tested, 4% active; note: nearly all actives have a fitted effect of over 70% in size
D2 ag-3 – activates human D2 dopamine receptor in D3 counterscreen; shares compounds with D2 ag-1; DiscoveRx PathHunter D2 beta-arrestin, luminescence, 90 min; response scale: percent relative to full dopamine signal; Potency, µM (series often up to 76.9 µM), hits mostly activators; 2,300 tested, 5.9% active; note: nearly all actives have a fitted effect of over 70% in size
Numbers stand for hits; n = inactive; u = inconclusive; x = no result shown; ! = not active in a repeat. Rows were chosen to be rich in hits. Some 2.4% of all compounds tested hit in one or more screens of this group. Unless noted, calls come from the whole dose curve; as a rule, active = well fitted activation curve with a large enough effect; inconclusive = small, poorly fitted or top-dose-only effect; inactive = flat fitted curve, though single readings scatter.

SMILES	D2 ag-1	D2 PAM-1	D2 ag-2	D2 PAM-2	D2 antag	D3 arrestin ag	D2 ag-3
O=C(NCCc1ccccc1)c1nc2nc(-c3cccs3)cc(C(F)(F)F)n2n1	n	n	n	n	40	n	n
COc1ccc(OCCN2CCN(C(=O)c3ccc(OC)cc3)CC2)cc1	42	n	n	n	n	0.45µM	n
NC(=O)CSc1nnc(-c2ccccn2)n1N	n	n	n	n	n	x	x
CCOC(=O)c1c(-c2ccccc2)oc2ccc(OCc3cccc(Br)c3)cc12	n	x	x	n	x	x	x
Cc1c(C)n(Cc2ccc(Cl)cc2)c2ccc(C(=O)NCCN3CCOCC3)cc12	n	n	n	n	n	x	x
CC1CCC(NC(=O)COC(=O)CSc2ccc(C(N)=O)cc2[N+](=O)[O-])CC1 (stereo not drawn)	n	n	n	n	n	x	x
COc1cccc(-n2c(CN3CCN(c4ccccn4)CC3)nc3ccc([N+](=O)[O-])cc3c2=O)c1	n	n	n	n	n	n	n
COc1ccc(C(CCN2CCN(c3ccccc3)CC2)c2c(OC)cc(OC)c3c(-c4ccccc4)cc(=O)oc23)cc1 (stereo not drawn)	69	n	n	n	79	u	u
CC1CCCC(C)N1CCCNC(=O)c1ccc2nc(N3CCOCC3)sc2c1 (stereo not drawn)	x	n	n	n	x	x	x
COc1ccc(/C(O)=C2/C(=O)C(=O)N(c3ccccn3)C2c2ccc(OC)c(OC)c2)cc1 (stereo not drawn)	n	n	n	n	n	x	x
Cc1cc(C)cc(NS(=O)(=O)c2ccc3c(c2)OCC(C(=O)N2CCCC2)O3)c1 (stereo not drawn)	x	x	x	n	x	x	x
OC(COCC1COc2ccccc2O1)CN1CCN(c2ccccc2)CC1 (stereo not drawn)	67	n	u	n	60	u	u
Cn1cc(CNCc2ccc(-n3cccn3)cc2)c(-c2ccccc2F)n1	46	n	u	n	44	n	u
CC(C)(C)OC(=O)N[C@H](C(=O)OC(C)(C)C)c1ccc2ccccc2c1	n	n	n	n	n	n	n
CCOC(=O)c1ccccc1NC(=O)c1cn(CC(C)C)c(=O)c2cc(OC)c(OC)cc12	n	x	x	n	x	x	x
COc1cc(CNc2ccc3[nH]c(=O)[nH]c3c2)ccc1OCc1ccccc1F	n	n	n	n	n	x	x
O=c1c2c(nc(NCCO)n1CC1CCCCC1)-c1ccccc1CC21CCCC1	n	n	n	n	n	x	x
CCOc1ccccc1NC(=O)NNS(=O)(=O)c1ccc([N+](=O)[O-])cc1	n	n	n	n	n	x	x
O=C(Nc1nnc(S(=O)(=O)N2CCOCC2)s1)c1ccccc1Cl	52.1!	n	n	n	n	n	n
O=C(NCc1ccccc1Cl)c1ccc2oc(=O)n(Cc3ccccc3)c2c1	n	x	x	n	x	x	x
COc1ccccc1/C=C/CN1CCN(Cc2ccc(F)cc2)C(CCO)C1 (stereo not drawn)	x	n	n	x	x	x	x
CCCCNCCOc1ccccc1-c1ccccc1	n	n	n	n	69	n	n
Cc1ccc(C(=O)OC(C)C(=O)NC(C)CCc2ccccc2)o1 (stereo not drawn)	n	n	n	n	n	n	n
Cc1ccc(S(=O)(=O)NCC(=O)OC(C)C(=O)NC2CCCCC2C)cc1C (stereo not drawn)	n	n	n	n	n	x	x
COc1cc(CCC(C)NCc2ccccc2)ccc1O (stereo not drawn)	79	n	u	n	75	n	u
SMILES	D2 ag-1	D2 PAM-1	D2 ag-2	D2 PAM-2	D2 antag	D3 arrestin ag	D2 ag-3
Cn1c(NCCc2ccncc2)nc2cc(-c3ccccc3)sc2c1=O	x	n	n	x	x	x	x
COCCN(Cc1ccco1)C(=O)C1CCCN(c2ncnc3c2nc2n3CCCCC2)C1 (stereo not drawn)	n	n	n	n	n	n	n
c1cnc(N2CCN(Cc3ccc4c(c3)OCO4)CC2)nc1	80	62!	41!	n	89	u	0.05µM
COc1ccc(NC(=O)C2CCN(C(=O)c3sc4nc[nH]c(=O)c4c3C)CC2)cc1Cl	n	x	x	n	x	x	x
CC1(C(=O)NC2CCN(Cc3ccccc3)CC2)CCN1Cc1ccc(OC(F)(F)F)cc1 (stereo not drawn)	x	n	n	x	x	x	x
CNC(=S)Nc1cc2oc3ccccc3c2cc1OC	57	n	n	n	n	n	n
CCOC(=O)c1c(NC(=O)CSc2cn(CCNC(=O)c3ccccc3OC)c3ccccc23)sc2c1CCC2	n	x	x	n	x	x	x
CC(C)(C)c1ccc(C(=O)N2CCN(Cc3ccccc3)CC2)cc1	n	n	n	n	n	x	x
COc1ccc(CCN(CC(=O)NC(C)(C)C)C(=O)Cn2nnc(-c3ccc(C)o3)n2)cc1OC	n	n	n	n	n	x	x
O=C(CN1CCN(c2ccccc2)CC1)N1CCN(c2ccccc2)CC1	47	n	n	n	n	u	n
CC1(C(=O)NS(=O)(=O)c2cccs2)CCN1C(=O)CCc1ccc(Cl)cc1Cl (stereo not drawn)	x	n	n	x	x	x	x
O=C(CSc1oc(-c2ccccc2)nc1S(=O)(=O)c1ccc(Br)cc1)c1ccccc1	n	x	x	x	x	x	x
COCCN(C(=O)Cn1c(C(F)(F)F)nc2ccccc21)c1c(N)n(Cc2ccccc2)c(=O)[nH]c1=O	n	n	n	n	n	x	x
Fc1ccccc1N1CCN(Cc2cccnc2)CC1	73.4	n	u	n	67.7	u	u
CCCc1nc2ccc(C(=O)OC)cn2c1Cc1ccc(C)cc1	x	n	n	x	x	x	x
CC(=O)N/C(=C/C(C)C)c1ccccc1	n	n	n	n	n	n	n
Cc1ccc(Nc2c(-c3ccc(N(C)C)cc3)nc3ccccn23)cc1	n	x	x	n	x	x	x
c1ccc(CN2CCN(c3nc(-c4ccccc4)nc(-n4ccnc4)n3)CC2)cc1	n	n	n	n	n	x	x
CCN1CCC(N(Cc2ccc3c(c2)OCO3)C(=O)Nc2cc(F)ccc2F)CC1	n	x	x	x	x	x	x
Cc1ccc(C(=O)Nc2cccc(C(F)(F)F)c2)cc1NC(=O)c1c[nH]c2cc(C(F)(F)F)ccc2c1=O	x	n	n	x	x	x	x
CCOC(=O)CN(C(=O)CSc1nnc2c(n1)[nH]c1ccccc12)c1ccccc1	n	n	n	n	n	x	x
O=C(c1ccco1)N1CCC(N2CCN(c3ccccc3)CC2)CC1	78.4	n	n	n	60.8	u	n
COC(=O)C(C)Sc1ccc2nnc(CCNS(=O)(=O)c3ccc(C)cc3)n2n1 (stereo not drawn)	n	n	n	n	n	x	x
COC(=O)c1ccc(C(=O)N2CCCC(N3CCN(c4ccccc4)CC3)C2)nc1 (stereo not drawn)	43	n	n	n	n	n	n
